Inconclusive results are not listed. A call without a number means that no potency is given here. Active and inactive are the calls of the source. Unless noted, calls follow the shape of the dose curve; as a rule, active = well fitted curve in the direction sought with a large enough effect; inconclusive = small, poorly fitted or top-dose-only effect, or another doubt; inactive = no such curve, though single readings can be large; an effect the other way counts as inactive or inconclusive.
tested on: not listed separately; assay: Primary qHTS for inhibitors of La Crosse Virus (LACV) - induced cell death in SH-SY5Y cells (AID 1508616); conditions: SH-SY5Y LACV cytopathicity rescue, ATP luminescence, 6 d; series mostly up to 4.29 µM;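 also: top concentration of the series differs between compounds; higher means more rescue of cells from virus-induced death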
How it was run: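 SH-SY5Y cells (6000/well) plated 24 h, then given compounds by pin transfer and LACV at 0.01 MOI for 6 days at 37C. Viability measured by ATPLite luminescence, normalized to infected DMSO and uninfected DMSO.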

Q: Which outcome does the source give for COC1CC(=C(c2cccs2)c2cccs2)C[N+](C)(C)C1 (stereo unspecified) here?
A: inactive

Q: With CCc1cc2c(s1)-n1c(C)nnc1CN=C2c1ccccc1Cl as the molecule, how does the outcome read?
A: inactive

Q: For C[C@]12CC[C@@H]3c4ccc(OC(=O)N(CCCl)CCCl)cc4CC[C@H]3[C@@H]1CC[C@@H]2O, which outcome is on record?
A: inactive

Q: Which outcome does the source give for O=c1oc2ccccc2c(O)c1Cc1c(O)c2ccccc2oc1=O here?
A: inactive

Q: With C[C@@H](N)[C@@H](O)c1ccccc1 as the molecule, how does the outcome read?
A: inactive

molecular target: Calcium and integrin-binding protein 1 (Homo sapiens) (UniProt Q99828); assay: Primary qHTS for Identification of Calcium Integrin Binding Protein 1 (CIB1) Competitor (AID 1508620); conditions: CIB1-GST / FITC-alphaIIb peptide fluorescence polarization; series mostly up to 114 µM;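 also: GST tagged CIB1 binding a fluorescein labelled alphaIIb integrin peptide tracer; top concentration of the series differs between compounds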
Sequence (Q99828 whole entry, looked up): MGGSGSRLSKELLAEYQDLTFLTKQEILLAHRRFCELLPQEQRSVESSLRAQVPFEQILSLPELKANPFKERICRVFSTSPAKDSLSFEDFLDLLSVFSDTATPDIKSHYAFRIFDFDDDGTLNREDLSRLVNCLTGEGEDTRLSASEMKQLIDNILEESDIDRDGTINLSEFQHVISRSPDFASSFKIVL
How it was run: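 Fluorescence polarization competition: GST-tagged CIB1 (1 uM final) preincubated with compound 15 min at room temperature, then FITC-labelled alphaIIb peptide (100 nM final) added. After 15 min at room temperature, polarization read at Ex 480/Em 540.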

Q: With C[C@](O)(CS(=O)(=O)c1ccc(F)cc1)C(=O)Nc1ccc(C#N)c(C(F)(F)F)c1 as the molecule, how does the Potency read?
A: inactive

Q: With COC1CC(=C(c2cccs2)c2cccs2)C[N+](C)(C)C1 (stereo unspecified) as the molecule, how does the Potency read?
A: inactive

Q: With CCc1cc2c(s1)-n1c(C)nnc1CN=C2c1ccccc1Cl as the molecule, how does the Potency read?
A: inactive

Q: Which Potency does the source give for C[C@@H](N)[C@@H](O)c1ccccc1 here?
A: inactive

tested on: not listed separately; assay: Primary qHTS for small molecule stabilizers of the endoplasmic reticulum resident proteome: Secreted ER Calcium Modulated Protein (SERCaMP) assay (AID 1508630); conditions: SH-SY5Y GLuc-SERCaMP (Gaussia luciferase released on ER calcium loss) secretion, thapsigargin, luminescence; series mostly up to 38.4 µM
How it was run: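 GLuc-SERCaMP-expressing SH-SY5Y cells, pretreated 16 h with compound, are challenged with thapsigargin to empty ER calcium stores; after 4 h, coelenterazine is added directly to the medium and luminescence is imaged.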

Q: For COC1CC(=C(c2cccs2)c2cccs2)C[N+](C)(C)C1 (stereo unspecified), which Potency is on record?
A: inactive

Q: For C[C@]12CC[C@@H]3c4ccc(OC(=O)N(CCCl)CCCl)cc4CC[C@H]3[C@@H]1CC[C@@H]2O, which Potency is on record?
A: inactive

Q: For C[C@@H](N)[C@@H](O)c1ccccc1, which Potency is on record?
A: inactive

tested on: not listed separately; assay: A High-Content qHTS Against Drug Library for the Identification of Small Molecules that Inhibit DYT1 Early Onset Primary Dystonia-Associated Cell Pathology (AID 1645839; calls by dose curve); conditions: HEK293 Flp-In EGFP-delE TorsinA, punctate imaging, 48 h; series mostly up to 46.1 µM
How it was run: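 Flp-In T-REx 293 cells with tetracycline-inducible EGFP-delE hTOR1A (WT EGFP-hTOR1A as reference), 800 cells/well; compound added with tetracycline, 48 h at 37 C. Fixed, permeabilized cells imaged; %pathology (punctate TorsinA) primary, cell count counterscreen.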

Q: For COC1CC(=C(c2cccs2)c2cccs2)C[N+](C)(C)C1 (stereo unspecified), which outcome is on record?
A: inactive

Q: With CCc1cc2c(s1)-n1c(C)nnc1CN=C2c1ccccc1Cl as the molecule, how does the outcome read?
A: inactive

Q: Which outcome does the source give for O=c1oc2ccccc2c(O)c1Cc1c(O)c2ccccc2oc1=O here?
A: inactive

Q: With C[C@@H](N)[C@@H](O)c1ccccc1 as the molecule, how does the outcome read?
A: inactive
